Source: the supplement of paper PMC6555819

What follows are sequences tested on PPARg:RXRa 30nM:10nM, anti-RXR (NR concentration 30 nM, RXRa partner concentration 10 nM) (assay: PBM binding z-score (relative to random genomic background probes); higher = stronger binding; sequences stand for … in GC…GCGATTGACAGCGTAGAATGAAGG).
Procedure, shortened: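 On custom Agilent 4×180K arrays, double-stranded probes with 34-nt variable regions carried direct-repeat seeds, single-nucleotide variants, half-site ablations or random human genomic background. Ligand-free nuclear receptor dimers were applied for 1 h, and binding was read with antibodies against each partner (one per run). Binding z-scores come from regression-normalized fluorescence, with the random background probes as reference.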

Row | Sequence | PBM binding z-score
1 | CTACCAAGGTGAACAAGGTCGTTGACTACTATTC | 0.448
2 | GCTAGCTGGTCAGTAAAAGGTCACACACCGGTCG | 1.46
3 | AGTCAAAGTTCACTAGGTAACGTCAGATTCAGCT | 4.13
4 | CTCGAAAGGTAGGTTGAGGTGAGTATACGGATAA | 0.0647
5 | TCATATAGGTAAATGCGAGGTGAAAGTCCGATCT | 4.02
6 | TAGCCTAGGGCATTGGGCCAGTATAGTACGCATC | -0.369
7 | ATCTCTAGGTAAAGTTCAGTAAAAGATCGATAGA | 2.52
8 | CAGCCTAGGTCAGGGCTAGTATAGGAGGAACGTT | -0.0707
9 | CAGACTAGGTCAGGGCCAGTATAGGAGGAACGTT | 1.04
10 | CCTCGGAGGACAGAAGGTCAGAGTTGTCCGCTTT | -0.816
11 | CTCGAAAGGTCGGTTGAGGTGAGTATCCGGATAA | -0.0688
12 | ATCGAAAGGTCGAGGTGAGTATAGAGAAAGGGAA | 1.28
13 | AATACAGGGTCATCGTAGGCCAAAGTACGCACAG | 2.67
14 | CGTCCAAGCTCAATGCTAGGTCAGTGAAAGCATT | -0.752
15 | ATCTCTAGGTAAAGATAGTTCAGTGACTGCAAAT | 0.221
16 | TCTATTAGTTGAAGGGCAACCGGCGAGTCCGTTT | 3.53
17 | CTCGAAACGTCGGTTGAGGTGAGTATACGGATAA | -0.256
18 | ACTAGCAGGCCAAGGGACACTCAAGATTAGTCCG | 0.906
19 | TTACCAAGGTTAAGGTCGTTGATCCCTCTGTAGA | 1.44
20 | GCTGCTAGGTCAGGTTGGACAGCTAACGGGTACG | -0.236

Row | Sequence | PBM binding z-score
21 | GCTATTCGTTGAAAGGGCAACCGAATGATTCTCG | 0.831
22 | CAAACTAGGTCAAAGGTCAATGTCGAGCCAACCA | 13.6
23 | ATATGTAGGTTATCGGGGCATTCAGTTTGCGCAT | 2.48
24 | TCTAGTTGGTCAAATGTCACACACTCGAAATGCG | 5.88
25 | CTACCAAGGTGAACAAGGTCGTTGGTTACTATTC | -0.194
26 | TCTTGTAGGTCAGCAGGTTAAGAAAGCTGGCCAA | 4.19
27 | CGAACTTGGTCAGAACAGGACAGTGAAGGATGAT | -0.0842
28 | ACAGACAGGTGAGTGAAGGTAACTGAGCTGGACG | -0.146
29 | TCTATTAGTTGAAGGGCATCCGACGAGTCCGTTT | 3.75
30 | AGTCAAAGTTCATCTAGGTAAAGTAAGATATGCT | 3.75
31 | CCTTACGGGTCAAGGTTACAGCACGGGTGGTACG | 2.14
32 | CAAACTACGTCAAGGTCAAAGTCGGTTTGTGCCA | 0.626
33 | CCTCGGAGGACATCAGGAGGTCAGAGCTGCCAGA | -0.801
34 | AGAACGAGGGCAATGAGTTGGTAGCACGGGTGGC | -0.238
35 | AGTTAAAGTTCAGGACGAGGTAACGTAAAGCACG | 1.18
36 | ACAGACAGGTGAGTGCAGGTAACTCAGCTGGACG | -0.134
37 | TCATATAGGTAAAAGGTGAAAGCCGGTGTGGTAA | 8.83
38 | GCTGCTTGGTCAGGTTGGTCAGCTAACGGGTACG | -0.905
39 | CCTTACGGGTCACTCCAGGTTAGAGCATCGGAGT | 0.828
40 | CCTACTGGGCCAAAAAGGACATTGATGCCGATAA | 0.0632
